Screens (PubChem)
Rows were chosen to be rich in hits. Some 2.5% of all compounds tested hit in one or more screens of this group.
MEKK3 PB1 HTS: modulators (inhibitors or enhancers) of MEK5 binding to human MEKK3 PB1 domain | Q99759 | bead-based flow cytometry, Alexa488-MEK5 binding to MEKK3; actives lie on both sides; 0 = blocked by unlabeled MEK5, 100 = vehicle | binding response (% of control), % at 10 µM | actives 1.4% (n = 290,000) | AID 1529;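 active means binding response more than 3 SD above or below the average of its plate-row segment, actives on both sides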;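 further: Alexa488 bead fluorescence after subtracting the streptavidin-only scavenger bead signal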
Target sequence (Q99759 whole entry, looked up, the tested form may be a part): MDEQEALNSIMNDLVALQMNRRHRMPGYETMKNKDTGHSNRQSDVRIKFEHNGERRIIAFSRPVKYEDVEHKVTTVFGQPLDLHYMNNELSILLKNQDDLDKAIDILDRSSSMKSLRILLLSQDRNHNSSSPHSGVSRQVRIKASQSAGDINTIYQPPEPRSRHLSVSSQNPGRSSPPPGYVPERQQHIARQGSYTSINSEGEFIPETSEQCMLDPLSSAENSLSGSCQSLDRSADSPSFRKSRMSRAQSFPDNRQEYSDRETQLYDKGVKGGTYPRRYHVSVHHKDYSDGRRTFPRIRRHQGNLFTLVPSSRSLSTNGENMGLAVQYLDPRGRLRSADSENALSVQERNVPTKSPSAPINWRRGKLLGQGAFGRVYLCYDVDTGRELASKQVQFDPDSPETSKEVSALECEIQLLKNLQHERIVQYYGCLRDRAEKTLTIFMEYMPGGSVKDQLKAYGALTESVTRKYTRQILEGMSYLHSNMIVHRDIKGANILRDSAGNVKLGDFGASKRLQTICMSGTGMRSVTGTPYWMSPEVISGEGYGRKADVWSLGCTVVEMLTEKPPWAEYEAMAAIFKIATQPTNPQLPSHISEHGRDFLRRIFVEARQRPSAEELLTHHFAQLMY
MEKK2 WT-MEK5: raises or lowers MEK5 binding to wildtype human MEKK2 PB1 domain | Q9Y2U5 | bead flow cytometry, Alexa488-MEK5 binding to MEKK2 WT; actives lie on both sides | binding response (% of control), % at 10 µM | actives 1.1% (n = 290,000) | AID 1531; in the data active means binding response below about 67% or above about 130%
MEKK2mut PB1 HTS: signal of MEK5 binding to mutant human MEKK2 PB1 domain | bead flow cytometry, Alexa488-MEK5 binding to MEKK2 mutant | percent response, % at 10 µM | actives 0.35% (n = 290,000) | AID 1530; in the data active means percent response above about 24%, passing the limit was not always enough
GRK2 inh: inhibitors of human GRK2 displacing RNA aptamer | bead flow cytometry, FAM-aptamer displacement from GRK2 | actives 0.59% (n = 330,000) | inhibition of aptamer binding, % at 10 µM | P25098;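 active means inhibition of aptamer binding above 40%, roughly 3 SD of noise, on plates passing a quality check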;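 further: median bead fluorescence of bound FAM aptamer so fluorescent compounds give negative values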
MEKK2wt confirm: raises or lowers MEK5 binding to wildtype human MEKK2, retest | shares compounds with MEKK3 PB1 HTS | bead flow cytometry, Alexa488-MEK5 binding to MEKK2 WT; actives lie on both sides | binding response (% of control), % at 10 µM | actives 2.4% (n = 5,900) | AID 1892; in the data active means binding response below about 16% or above about 210%; inactive means in between
MEKK2mut confirm: signal of MEK5 binding to mutant human MEKK2, retest; shares compounds with MEKK3 PB1 HTS; bead flow cytometry, Alexa488-MEK5 binding to MEKK2 mutant; percent response, % at 10 µM; actives 2% (n = 5,900); AID 1893; in the data active means percent response mostly above about 71%, no sharp cut-off; inactive means mostly below about 38%;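 further: higher means compound restores mutant binding toward wildtype level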
MEKK3-MEK5 inh: confirmation of inhibitors of MEK5 binding to human MEKK3. shares compounds with MEKK3 PB1 HTS. bead flow cytometry, Alexa488-MEK5 binding to MEKK3; stronger effect = lower value. binding response (% of control), % at 10 µM. actives 1.8% (n = 5,900). AID 1894;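 active means binding response below 72% of control, or above a set upper limit, though filed actives all read lower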;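 further: 100% = DMSO only wells and 0% = binding blocked by excess unlabeled MEK5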
* marks the source's active call; other numbers are inactive results; x = not tested or not shown; [ ] = dose if it differs, or a comment.

SMILES	MEKK3 PB1 HTS	MEKK2 WT-MEK5	MEKK2mut PB1 HTS	GRK2 inh	MEKK2wt confirm	MEKK2mut confirm	MEKK3-MEK5 inh
O=C(C[n+]1cc(-c2ccccc2)n2c1CCCCC2)c1ccc(Cl)cc1	102.0	142.0*	25.0	0.0	105.0	2.0	94.0
CCOc1cccc2sc(N(CCN(C)C)C(=O)c3ccc4c(c3)OCCO4)nc12	105.0	117.0	10.0	0.0	x	x	x
COc1ccc(OC)c(-c2csc(NC(=O)c3ccc(F)cc3)n2)c1	102.0	113.0	3.0	0.0	x	x	x
COc1ccccc1Nc1nc(NCc2ccco2)c2ccccc2n1	117.0	177.0*	42.0	0.0	149.0	23.0	106.0
Cc1noc(C)c1-c1nc(CS(=O)(=O)c2ccc(F)cc2)no1	92.0	95.0	-7.0	3.0	x	x	x
CCOC(=O)c1c(C)[nH]c2cc(Br)c(O)cc12	2.0*[inhibitor]	2.0*[inhibitor]	5.0	0.0	102.0	4.0	106.0
c1ccc(Nc2nc(Nc3ccccc3)nc(N3CCNCC3)n2)cc1	111.0	154.0*	12.0	0.0	136.0	20.0	106.0
CN1c2ccccc2-c2nc3ccccc3n2C1c1cccs1 (stereo not given)	181.0*	105.0	0.0	1.0	102.0	2.0	104.0
Cc1c(C(=S)Nc2ccccc2)cnn1-c1ccc([N+](=O)[O-])cc1	92.0	4.0*	8.0	0.0	x	x	x
O=c1[nH]c(Cc2ccc(Cl)cc2)nc2ccccc12	104.0	106.0	7.0	4.0	x	x	x
COc1ccccc1C(=O)Nc1ccc(-c2nnn(CC(=O)NCc3ccco3)n2)cc1	108.0	111.0	8.0	0.0	x	x	x
COc1ccc(CNCC(O)(c2ccc(Cl)cc2)c2ccc(Cl)cc2)cc1OC	113.0	179.0*	39.0	0.0	131.0	9.0	100.0
Cc1ccc(/C=N/NC(=O)c2nnn(-c3nonc3N)c2C(C)C)s1	106.0	103.0	11.0	0.0	x	x	x
O=C(c1ccccc1)c1ccc(Oc2ncccn2)cc1	0.0*[inhibitor]	-1.0*[inhibitor]	-17.0	1.0	103.0	2.0	101.0
O=C(NCCCN1CCN(CCCNC(=O)c2cc([N+](=O)[O-])ccc2Cl)CC1)c1cc([N+](=O)[O-])ccc1Cl	91.0	206.0*	24.0	0.0	205.0	79.0*	105.0
CCOc1cc(CNCCCN2CCOCC2)ccc1OCC(=O)Nc1cccc2ccccc12	106.0	141.0*	18.0	0.0	115.0	-1.0	99.0
O=C(NCc1ccncc1)C(=O)NCC1OCCN1S(=O)(=O)c1ccc(F)cc1 (stereo not given)	98.0	106.0	7.0	0.0	x	x	x
CC1CCCCN1S(=O)(=O)c1ccc2[nH]c(=O)cc(C(=O)NCCCN3CCCCCC3)c2c1 (stereo not given)	103.0	143.0*	20.0	0.0	x	x	x
CCS(=O)(=O)N1N=C(c2cccs2)CC1c1cc2cc(C)ccc2nc1Cl (stereo not given)	96.0	-9.0*[inhibitor]	5.0	15.0	93.0	-9.0	101.0
Cc1cc(NC(=O)c2cc(Cl)ccc2Cl)no1	106.0	106.0	5.0	0.0	x	x	x
CCCC(c1nnnn1CCOC)N1CCN(Cc2ccccc2)CC1 (stereo not given)	108.0	100.0	2.0	0.0	x	x	x
O=C(NC1=NCCS1)c1cc(-c2cccc(Br)c2)nc2ccccc12	148.0*	115.0	11.0	0.0	110.0	7.0	100.0
Cc1ccc(C(=O)NCCc2sc(C)nc2C)cc1	108.0	118.0	29.0	1.0	x	x	x
CN(C)CCN(C(=O)c1cccc2ccccc12)c1nc2cc3c(cc2s1)OCO3	111.0	137.0*	23.0	8.0	137.0	21.0	103.0
COc1cccc(C(=O)NCCCn2ccnc2)c1	93.0	94.0	-9.0	0.0	x	x	x
SMILES	MEKK3 PB1 HTS	MEKK2 WT-MEK5	MEKK2mut PB1 HTS	GRK2 inh	MEKK2wt confirm	MEKK2mut confirm	MEKK3-MEK5 inh
CN(C)c1ccc(NS(=O)(=O)c2ccc(Cl)cc2)cc1	135.0*	102.0	3.0	0.0	99.0	-3.0	97.0
CC(NC(=S)NCCc1ccccc1)C(c1cccs1)N1CCN(Cc2ccccc2)CC1 (stereo not given)	81.0	138.0*	14.0	0.0	148.0	35.0	113.0
Cc1ccc(S(=O)(=O)N(C)c2ccc(C(=O)NCc3ccccc3F)cc2)cc1	x	x	x	4.0	x	x	x
O=[N+]([O-])c1cccc(/C=N/Nc2nc(NCc3ccccc3)nc(N3CCOCC3)n2)c1O	99.0	94.0	-8.0	5.0	x	x	x
CCn1c(SCC(=O)N/N=C/c2cc(OC)c(O)c(OC)c2)nc2ccccc21	100.0	99.0	-2.0	0.0	x	x	x
O=C(Nc1ccc(N2CCCCC2)cc1)c1cncc(Br)c1	99.0	38.0*[inhibitor]	1.0	0.0	97.0	-4.0	99.0
CCC(c1nnnn1C1CCCC1)N1CCN(c2ccccc2F)CC1 (stereo not given)	105.0	105.0	8.0	4.0	x	x	x
O=c1cc(N2CCCC2)c2ccccc2o1	1.0*[inhibitor]	x	-33.0	3.0	104.0	-3.0	103.0
CCC(=O)Nc1ccc2c(c1)ncn2C	75.0*[inhibitor]	81.0	-5.0	0.0	108.0	1.0	103.0
O=c1ncn(-c2ccc(F)cc2)c2ncccc12	104.0	104.0	1.0	0.0	x	x	x
O=[N+]([O-])c1ccc(Cl)c(S(=O)(=O)n2ccnc2)c1	130.0*	118.0	28.0	0.0	105.0	4.0	103.0
O=C(CN1C(=O)NC2(CCCC2)C1=O)Nc1cc(C(F)(F)F)ccc1N1CCCCC1	x	x	x	2.0	x	x	x
Cc1cc(NC(=O)CSc2nnc(N)s2)c([N+](=O)[O-])cc1C	65.0*[inhibitor]	77.0	-4.0	2.0	97.0	-2.0	99.0
Cc1ccc(S(=O)(=O)N(Cc2ccccc2F)C(=O)N2CCN(C)CC2)cc1	x	x	x	3.0	x	x	x
S=C(NC1CCCCC1)N1CCN(Cc2ccccc2)CC1	143.0*	105.0	2.0	4.0	109.0	4.0	104.0
CCCCCn1c(=O)[nH]c2cc(C(=O)NCCN3CCCCC3C)ccc2c1=O (stereo not given)	101.0	111.0	1.0	0.0	x	x	x
O=C(CSc1nnc(C2CC2)n1C1CC1)c1cccs1	x	x	x	0.0	x	x	x
COc1ccc(CSc2n[nH]c(C)n2)cc1[N+](=O)[O-]	130.0*	106.0	4.0	3.0	-3.0*[inhibitor]	-5.0	94.0
